PubChem BioAssay AID492956 (The Scripps Research Institute Molecular Screening Center, 2010)
Hit rate of the full screen: of about 340,000 compounds, about 3,300 (0.97%) were called active. Only a selection was taken, and actives are over-represented in it overall. Values without a mark were called inactive.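 How the source made its calls: active means inhibition above the mean over all tested compounds plus 3 SD (cut at about 30% in these data); inactive means the rest.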

Each compound was assayed against Platelet-activating factor acetylhydrolase 2, cytoplasmic (Homo sapiens) (UniProt Q99487) (assay: PAFAH2 enzyme inhibitors, primary screen, biochemical, fluorescence polarization, human (AID 492956;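 further: inhibitors block probe labeling of enzyme so polarization drops; 0% = enzyme with DMSO and 100% = wells lacking PAFAH2 protein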)). Details: recombinant PAFAH2, FP-rhodamine activity probe, at 3.39 µM, stronger effect = higher value.
In the case of `CCCCN(C(=O)/C=C/c1ccco1)c1c(N)n(CC(C)C)c(=O)[nH]c1=O`, the inhibition is reported as -7.37%.
Work on `COc1ccccc1/C=C/C(=O)NC1CC2CCC1C2` (stereo not drawn) yielded an inhibition of -0.78%.
`CC(C)CN(C(=O)CSc1ncnc2sccc12)C1CCS(=O)(=O)C1` (stereo not drawn) showed an inhibition of -0.68%.
`COc1cc2c(cc1NC(=O)COC(=O)/C=C/c1ccccc1)oc1ccccc12` gave an inhibition of 1.23%.
`Cc1ccc(C(=O)OCC(=O)Nc2ccc(Cl)cn2)cc1S(=O)(=O)N1CCOCC1` was tested, and the inhibition was 55.8% (active).
`CC1(C)NC(=O)N(CC(=O)Nc2cc(C(F)(F)F)cc(C(F)(F)F)c2)C1=O` was tested, and the inhibition was 2.33%.
`CC1(C)CC(=O)c2cnc3nc4ccccc4n3c2C1` was tested, and the inhibition was -0.49%.
`COc1ccccc1N1CC(O)=C(c2nc3ccccc3s2)C1=N` was tested, and the inhibition was 33.6% (active).
With `COc1cc(C(=O)OCC(=O)NC23CC4CC(CC(C4)C2)C3)cc(OC)c1OC` the inhibition was 77.8% (active).
In the case of `CC(C)c1ccc(NC(=O)COC(=O)c2ccc(CN3CCCC3=O)cc2)cc1`, the inhibition is reported as 85% (active).
With `Cc1ccc(NC(=O)COC(=O)CNC(=O)c2ccc(Cl)cc2Cl)cc1S(=O)(=O)N1CCOCC1` the inhibition was -3.69%.
`C=CCn1c(=S)[nH]c2nc3c(cc2c1=O)COC(C)(C)C3` showed an inhibition of 6.59%.
With `O=S(=O)(NC1CC1)c1ccc(Cl)cc1` the inhibition was 6.44%.
`COc1ccc(C(=O)n2nc(-c3ccc(Cl)cc3)nc2N)cc1OC` was tested, and the inhibition was 3.15%.
In the case of `COc1ccc(C(C)C)cc1S(=O)(=O)Nc1ncn[nH]1`, the inhibition is reported as -3.51%.
Compound `CCC(=O)N(Cc1ccccc1)c1ccccn1` has an inhibition of -1.23%.
For `COc1ccc(/C=C/C(=O)OCC(=O)NCc2cccs2)cc1OC`, the inhibition was 49.4% (active).
`NC(=O)COC(=O)c1cc(S(=O)(=O)N2CCN(c3ccccc3)CC2)ccc1Cl` gave an inhibition of 5.41%.
`O=C(OCc1cn(-c2ccc(Cl)c(Cl)c2)nn1)c1ccccc1Cl` was tested, and the inhibition was 44.2% (active).
With `CCN(CC)CCCNC(=O)c1ccc2c(=O)n(Cc3ccc4c(c3)OCO4)c(=S)[nH]c2c1` the inhibition was 4.33%.
`CCOC(=O)c1cccc(NC(=O)CCn2nnc3ccccc32)c1` gave an inhibition of -12.2%.
In the case of `O=C(c1cccnc1)N(c1cc2sc(=O)oc2c2ccccc12)S(=O)(=O)c1ccccc1`, the inhibition is reported as 36.6% (active).
For `Cc1ccc(C)c(N2CCN(C(=O)CCc3nc4ccccc4[nH]3)CC2)c1`, the inhibition was 2.85%.
For `Cc1noc(C)c1C(=O)NC(C)c1ccc2c(c1)OCO2` (stereo not drawn), the inhibition was -1.75%.
For `Cc1cc(C)n2nc(C(=O)OCC(=O)N(CCC#N)c3ccc(F)cc3)nc2n1`, the inhibition was -0.66%.
In the case of `COC(=O)c1ccc(S(=O)(=O)N2CCc3ccccc3C2)cc1`, the inhibition is reported as -2.2%.
In the case of `Cn1c(=O)c2c(ncn2CC(=O)N/N=C/c2cn[nH]c2-c2ccc(F)cc2)n(C)c1=O`, the inhibition is reported as 3.66%.
Compound `Cc1ccc(S(=O)(=O)N(C)C)cc1NC(=O)/C=C/c1cccs1` has an inhibition of 5.59%.
Compound `CCOC(=O)CSc1nnc(NC(=O)c2cccc(S(=O)(=O)N3CCCC3)c2)s1` has an inhibition of 1.53%.
Work on `O=C(C1CCN(S(=O)(=O)Cc2ccccc2)CC1)N1CCCc2ccccc21` yielded an inhibition of -7.5%.
`CCCCCN1CC(O)=C(c2ccccc2)C1=N` was tested, and the inhibition was -3.01%.
With `Cc1cc(OCCCC(=O)Nc2cc(S(=O)(=O)N3CCOCC3)ccc2N2CCOCC2)ccc1Cl` the inhibition was 8.81%.
Compound `O=C(COC(=O)c1ncc(Cl)c(Cl)c1Cl)NCc1cccs1` has an inhibition of -5.72%.
With `CC(CCc1ccccc1)NC(=O)COC(=O)c1ccc(F)cc1` (stereo not drawn) the inhibition was 28%.
For `COc1ccc(C(=O)C2CCCN(C(=O)c3cnsn3)C2)c(C)c1` (stereo not drawn), the inhibition was -5.08%.
`O=C(O)Cc1csc(NC(=O)CSc2nnnn2-c2ccc(O)cc2)n1` showed an inhibition of 1.29%.
In the case of `Cc1cc(C)n(CC(C)NCc2c(C(=O)N3CCOCC3)nc3c(C)cccn23)n1` (stereo not drawn), the inhibition is reported as -0.83%.
`COc1ccccc1C(=O)NC(=S)NC12CC3CC(CC(C3)C1)C2` showed an inhibition of -0.29%.
For `O=[N+]([O-])c1ccc(O)c(/C=N/Nc2ccccc2[N+](=O)[O-])c1`, the inhibition was 51.1% (active).
For `CCCN(CC1CC1)C(=O)COC(=O)c1ccc(C)cc1O`, the inhibition was 6.82%.
Work on `COc1cc(C(=O)NCc2nnc(SCC(=O)Nc3nc4ccc(C)cc4s3)o2)cc(OC)c1OC` yielded an inhibition of 4.41%.
For `O=C(COC(=O)c1n[nH]c2ccccc12)NCc1ccccc1`, the inhibition was 35.5% (active).
With `CC1=NC2(CCCc3c2no[n+]3[O-])N(O)C1(C)C` (stereo not drawn) the inhibition was -4.68%.
With `Cc1ccc(-n2nc(N)c3c(=O)oc(N(C)C)nc32)cc1` the inhibition was 55.9% (active).
Work on `Cc1ccc(OCC(=O)Nc2ccccc2Sc2ccc(Cl)cc2)c([N+](=O)[O-])n1` yielded an inhibition of 0.47%.
`Cn1c2c(c(=O)n(C)c1=O)CN(Cc1ccco1)CN2` gave an inhibition of -2.71%.
For `O=C(COC(=O)C12CC3CC(CC(O)(C3)C1)C2)NC12CC3CC(CC(C3)C1)C2`, the inhibition was 75.8% (active).
In the case of `Cc1c(Cl)cnc(NC(=O)COC(=O)C2CCCC2)c1Cl`, the inhibition is reported as 37.6% (active).
In the case of `CN(C)S(=O)(=O)c1cccc(NC(=O)COc2ccc3ccccc3c2)c1`, the inhibition is reported as -8.6%.
Compound `CCCOc1ccc(NC(=O)CC2C(=O)N(C)C(=S)N2Cc2ccc3c(c2)OCO3)cc1` (stereo not drawn) has an inhibition of -2.75%.
`O=C1NCC(Nc2ccccc2)C(=O)N1` (stereo not drawn) showed an inhibition of 7.66%.
`CCC(C)c1ccc(NC(=S)N2CCCC2)cc1` (stereo not drawn) was tested, and the inhibition was -2.78%.
With `O=c1oc(/C=C/c2ccccc2)nc2ccccc12` the inhibition was 76.7% (active).
`CCCCCC(=O)N1CCN(S(=O)(=O)c2ccc3c(c2)OCCCO3)CC1` gave an inhibition of 6.58%.
For `Cc1ccc(C)c(C(=O)COC(=O)Cn2[nH]c(=O)c3ccccc3c2=O)c1`, the inhibition was -1.71%.
In the case of `CCOc1ccc(C(=O)Nc2cccc(SC)c2)cc1`, the inhibition is reported as -11.9%.
With `CN(C)[C@@H]1C(=O)C(C(N)=O)=C(O)[C@@]2(O)C(=O)C3=C(O)c4c(O)ccc(Cl)c4[C@@H](O)[C@H]3C[C@@H]12` the inhibition was 1.11%.
With `C/C(=N\OCC(=O)Nc1ccc(Br)cc1)c1cccs1` the inhibition was -0.72%.
